In publication PMC5540273 (PLoS ONE, 2017):

System: T1, DCAMKL3
T1 construct: gene DCLK3
Conditions: concentration: 1 μM, replicates: in singlicate; n = 1
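Also: KINOMEscan kinase panel screen.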

Row | Structure (SMILES) | %Inh [%]
1 | CCc1ccc(-c2ccc3c(c2)-c2nn(C)cc2S(=O)(=O)N3C)cc1 | 0
2 | Nc1n[nH]c2ncc(-c3ccccc3)cc12 [SB-517081] | 22
3 | Cc1nc(N(C)[C@H]2CN(C(=O)CC#N)CC[C@H]2C)c2cc[nH]c2n1 | 63
4 | COc1ccc(-c2coc3ccc(-c4nnc(SCc5cccc(C#N)c5)o4)cc23)cc1 | 0
5 | CCC(=O)c1c(-c2ccccc2)c2cc(Cl)ccc2c(=O)n1Cc1cc(S(C)(=O)=O)n(CCC(C)(C)O)n1 | 21
6 | COc1cc2ncn(-c3cc(OCc4ccncc4)c(C(N)=O)s3)c2cc1OC [GSK336313] | 55
7 | Nc1nccc2scc(-c3ccc4c(c3)CCN4C(=O)Cc3ccccc3)c12 [GSK2576924] | 27
8 | COC(=O)c1c(-c2ccccc2)c2cc(Br)ccc2c(=O)n1Cc1ccc(S(C)(=O)=O)cc1 | 0
9 | CCCC(=O)Nc1n[nH]c2ncc(-c3cccc4ccccc34)cc12 [SB-642057] | 11
10 | O=C1NC(=O)C(c2ccccc2)=C1Nc1cccc(O)c1 [SB-390534] | 0
11 | Cc1nn2c(=O)cc(N3CCOCC3)nc2n1Cc1cccc(Cl)c1Cl [GSK2342769] | 7
12 | C[C@@H]1CC[C@H](C(=O)NC2CCCCC2)CN1c1cc(-c2ccc3c(N)n[nH]c3c2)nc(N)n1 [GSK2291363] | 0
13 | Nc1ncnc2c1ncn2-c1cccc2ccccc12 [SKF-97184] | 15
14 | COc1cc2ncn(-c3cc(OCc4ccncc4Br)c(C(N)=O)s3)c2cc1OC [GW854278] | 0
